# About 83,000 compounds went through this panel and 20% of them were active in at least one assay; those are over-represented in the sample as a whole.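 Activity criterion: percent growth below 10, measured after cells in 96-well plates were exposed to a single compound concentration for 48 hours.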 Calls of active or inactive are those of the source.
# Tested on: NCI-H226 lung
# Test: NCI-60 one-dose screen, 48 h (100 = growth as untreated, 0 = no growth, -100 = all killed)
# Details: 10 µM unless noted
# Procedure: Growth inhibition of the NCI-H226 human Non-Small Cell Lung tumor cell line is measured as a screen for anti-cancer activity. Cells are grown in 96 well plates and exposed to the test compound for 48 hours. Compounds are tested at a single concentration, which is 10^-5 M for most compounds. The reported endpoint is percent growth (GI% or GIPRCNT), where numbers from 0 - 100% represent growth inhibition, and numbers from -100% - 0 represent cell death. For example, a value of 40 represents 60% growth inhibition. A value of 0 means no net growth occurred over the course of the experiment. A value of -40 indicates 40% of cells at the beginning of the experiment died by the end of the experiment. A value of -100 means all cells are dead at the end of the experiment.
# NCI-60 Human Tumor Cell Lines Screen was performed using the standard one-dose NCI protocol, which is described in more detail at https://dtp.cancer.gov/discovery_development/nci-60/default.htm.
# Compounds with GIPRCNT values below 10 were considered active. Activity score was based on GIPRCNT using the following formula: […]
# Score is 0 for GIPRCNT values of 100 or above, 50 for GIPRCNT values of 0, and 100 for GIPRCNT values of -100.
row,Compound,growth
1,CN(C)c1ccc(C(=O)OCCCCCCl)cc1,99% (inactive)
2,O=C1/C(=C/c2ccc([N+](=O)[O-])cc2)COc2ccc(O)cc21,100% (inactive)
3,O=[N+]([O-])c1cccc(-c2nc3cc4nc5ccccc5[nH]c4cc3n2)c1,105% (inactive)
4,CCCCn1c(=O)[nH]c(N)c([C@@H]2c3c([nH]c(=O)n(CCCC)c3=O)Oc3ccc4ccccc4c32)c1=O,92% (inactive)
5,Oc1ccc(Cl)cc1/C=N\NC(=S)N/N=C/c1cc(Cl)ccc1O,32.5% (inactive)
6,COCCOc1cc2ncnc(N3CCN(c4ncc(S(=O)(=O)N5CCCCC5)cn4)CC3)c2cc1OCCOC,97.2% (inactive)
7,CCOC(=O)C1=C(c2ccccc2)N=C2SC=C(c3ccc(Cl)cc3)N2C1c1ccc(Br)cc1 (stereo not given),76.6% (inactive)
8,CCCCNC(=O)Oc1ccc(/C(=C(/C)Cc2ccc(OC)cc2)c2ccc(OCCN(CC)CC)cc2)cc1,101% (inactive)
9,Cn1cc(-c2csc(-c3c[nH]c4ccccc34)n2)c2cnccc21,87.7% (inactive)
10,O=C(O)c1ccc(-n2cc(/C=N/Nc3ccccc3)c(-c3ccc(F)cc3F)n2)cc1,84.2% (inactive)
11,C#CCNC(=O)[C@H](CC)[C@H]1CC[C@H](C)[C@H]([C@@H](C)[C@H](O)[C@H](C)C(=O)[C@H](CC)C2O[C@]3(C=CC(=O)[C@]4(CC[C@@](C)([C@H]5CC[C@](O)(CC)[C@H](C)O5)O4)O3)[C@H](C)C[C@@H]2C)O1 (stereo not given in full),57.7% (inactive)
12,O=C(Nc1ccc(OS(=O)(=O)c2ccc(F)cc2)cc1)C1CCCCCC1,94.3% (inactive)
13,O=C1C(=O)N(Cc2ccc(-c3ccccc3)cc2)c2ccc(OC(F)(F)F)cc21,73.6% (inactive)
14,N#Cc1c(-c2ccccc2)cc(-c2ccc(Nc3nc(Nc4ccc(Cl)cc4)nc(Nc4ccc(Cl)cc4)n3)cc2)nc1N,-23.4% (active)
15,CCNCCNc1cc(-c2ccc(C(F)(F)F)cc2)c(C#N)c2nc3ccccc3n12,-66.1% (active)
16,Cc1cn(-c2cc(NC(=O)c3cccc(C#Cc4cccc5[nH]nc(N)c45)c3)cc(C(F)(F)F)c2)cn1,22.1% (inactive)
17,c1ccc(-c2oc(-c3ccccc3)c(CN3CCCCC3)c2CN2CCCCC2)cc1,47.5% (inactive)
18,O=C1C(Cl)=C(NCCCCCCNC2=C(Cl)C(=O)c3ccccc3C2=O)C(=O)c2ccccc21,102% (inactive)
19,Cc1ccc(-c2nc([P+](c3ccccc3)(c3ccccc3)c3ccccc3)c(S(=O)(=O)c3ccc(C)cc3)o2)cc1,46.9% (inactive)
20,COC(=O)[C@@H](CCCCNC(=O)[C@]12CCC(C)(C)C[C@@H]1C1=CC[C@@H]3[C@@]4(C)C/C(=C/c5ccco5)C(=O)C(C)(C)[C@@H]4CC[C@@]3(C)[C@]1(C)CC2)NC(=O)[C@]12CCC(C)(C)C[C@@H]1C1=CC[C@@H]3[C@@]4(C)C/C(=C/c5ccco5)C(=O)C(C)(C)[C@@H]4CC[C@@]3(C)[C@]1(C)CC2,103% (inactive)

row,Compound,growth
1,O=C(Nc1cccc(-c2ccc(Cl)c(C(F)(F)F)c2)c1)C1CCN(Cc2cccc3cccnc23)CC1,45.9% (inactive)
2,O=C(c1ccncc1)N1N=C(c2ccc(Cl)cc2)C[C@H]1c1cn(-c2ccccc2)nc1-c1ccccc1,89.9% (inactive)
3,CCOC(=O)C1=C(c2ccccc2)N=C2SC=C(c3ccc(Cl)cc3)N2C1c1ccc(Cl)cc1 (stereo not given),79.5% (inactive)
4,NC(=O)CSc1oc(-c2ccccc2)nc1S(=O)(=O)c1ccc(Br)cc1,54.7% (inactive)
5,O=C(Nc1nc2cc(C(=O)N3CCN(C(c4ccccc4)c4ccccc4)CC3)ccc2o1)c1ccc(NC2CCCCC2)c([N+](=O)[O-])c1,65.1% (inactive)
6,COc1ccc(-c2cc(-c3cc(OC)c(OC)c(OC)c3)c(C#N)c(=O)n2CCCCC(=O)NO)cc1,82.3% (inactive)
7,O=c1c2cccc3c(N4CCCC4)ccc(c32)c2nc3ccccc3n12,55.3% (inactive)
8,Cn1cc(-c2csc(-c3cn(C(=O)OC(C)(C)C)c4ccc(Br)cc34)n2)c2ccnc(Cl)c21,73.3% (inactive)
9,CN(C)CCNC(=O)c1cc2c3cc(Cl)ccc3[nH]c2c2ncccc12,25% (inactive)
10,O=C1Nc2ccccc2/C1=C/c1cccn1CCCCn1c2ccccc2c(=O)c2ccccc21,75.2% (inactive)
11,Cc1cc(C(=O)O)c(C)n1-c1cccc(C(=O)O)c1,100% (inactive)
12,O=C(/C=C/c1cccc(Cl)c1)c1ccc(Nc2nc(Nc3ccc(F)cc3)nc(Nc3ccc(Cl)cc3)n2)cc1,118% (inactive)
13,COc1ccc(C(=O)C/C(=C\c2ccc(Cl)cc2)C(=O)NCc2ccccc2)cc1,73.4% (inactive)
14,C=CCc1c(O)c(C(=O)/C=C/c2ccccc2)c(OC)c2ccoc12,21.9% (inactive)
15,O=C(CN1CCCCC1)Nc1nc(-c2cc3ccccc3oc2=O)cs1,88.3% (inactive)
16,C=CC[Se]C(=O)Cc1c(C)n(C(=O)c2ccc(Cl)cc2)c2ccc(OC)cc12,-20.5% (active)
17,CC(C)=CCC[C@](C)(O)[C@H]1CC[C@]2(C)[C@@H]1CC[C@@H]1[C@@]3(C)C/C(=C/c4ccco4)C(=O)C(C)(C)[C@@H]3CC[C@]12C,103% (inactive)
18,COC(=O)CC[C@@H]1O[C@@H](c2cccc(C(F)(F)F)c2)[C@@H](O)[C@H]1O,103% (inactive)
19,CC1OC(n2c3ccccc3c3c4c(c5c6ccccc6[nH]c5c32)C(=O)N(CCN2CCCC2)C4=O)CC(O)C1O (stereo not given),43.1% (inactive)
20,COc1ccc(CNc2c3ccccc3nc3ccccc23)cc1,51.4% (inactive)

# From PubChem BioAssay (NCI)
